# Test results taken from PubChem BioAssay.
# Unmarked numbers belong to inactive results. Unless noted, the rule behind the calls is not given here.
# Test: cell viability in Huh7 cells, primary screen, cytotoxicity control for HCV replication inhibitor project, CellTiter-Glo luminescence, basal, 48 h (AID 1143);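 note: Huh7 hepatoma cells carrying a hepatitis C replication reporter with no stimulus; test concentration not given here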
# Settings: Huh7 HCV replicon, higher = more signal, called active from +8 up or from −8 down
row,Compound,z-score
1,COC(=O)C(CC#Cc1ccc2c(c1)[C@]1(C(=O)N2)[C@H](c2ccc(O)cc2)N2[C@H](c3ccccc3)[C@H](c3ccccc3)OC(=O)[C@H]2[C@@H]1C(=O)Nc1nc2ccccc2s1)C(=O)OC,-2.01
2,O=C1[C@H]2C=C(Br)[C@H](C[C@@H]2OCCCCO)[C@@]12CO2,0.722
3,Cc1ccc(C(C)CC(O)C2C=CC3C(=O)N(c4ccccc4)C(=O)C3N2Nc2ccc([N+](=O)[O-])cc2)o1 (stereo not given),-0.344
4,COCCOC(=O)N1C(=O)[C@@]2(c3cc(C#CCCO)ccc31)[C@H](C(=O)Nc1nc3ccccc3s1)[C@H]1C(=O)O[C@H](c3ccccc3)[C@H](c3ccccc3)N1[C@@H]2c1ccc(OCCO)cc1,-0.224
5,CCCCC(O)C1C=CC2C(=O)N(c3ccccc3)C(=O)C2N1Nc1ccccc1F (stereo not given),0.615
6,[N-]=[N+]=Nc1ccccc1C[C@]1(C(=O)NCC(O)CO)N=C(c2ccc(OCCCO)cc2)O[C@H]1c1ccccc1N=[N+]=[N-] (stereo not given in full),-3.86
7,C=C(CCCC)/C(=C/C[C@@H](OC(C)=O)c1ccccc1OCCO)c1cnc2ccccc2c1,-1.6
8,OC([C@@H]1CC(c2ccccc2)=NO1)[C@H]1CC(c2ccccc2)=NO1 (stereo not given in full),-0.263
9,[N-]=[N+]=NCc1ccccc1[C@H]1OC(c2ccc(OCCCO)cc2)=N[C@@]1(Cc1ccccc1)C(=O)NCc1ccccc1,-3.57
10,O=C(NCc1ccccc1)[C@@H]1c2ccccc2C(=O)N(CC23CC4CC(CC(C4)C2)C3)[C@H]1c1ccc(CO)cc1,-2

# Test: P. aeruginosa biofilm formation inhibitors, primary screen, PAO1 strain, BacTiter-Glo luminescence, LB-PBS (AID 1144)
# Settings: 12 h, higher = more signal
row,Compound,z-score
1,O=C1C2C=CC(C(O)C3CCCCC3)N(Nc3ccc([N+](=O)[O-])cc3)C2C(=O)N1c1ccccc1 (stereo not given),-0.998
2,C=CCNC(=O)[C@H]1[C@@H]2C(=O)O[C@@H](c3ccccc3)[C@@H](c3ccccc3)N2[C@@H](c2ccc(OCCO)cc2)[C@]12C(=O)N(C(=O)OCCOC)c1ccccc12,-0.478
3,O=C1C2C=CC(C(O)c3c(F)cccc3Cl)N(Nc3ccccc3)C2C(=O)N1c1ccccc1 (stereo not given),-0.48
4,CC(C)c1ccc(NN2C(C(O)c3cc(C(F)(F)F)cc(C(F)(F)F)c3)C=CC3C(=O)N(c4ccccc4)C(=O)C32)cc1 (stereo not given),-1.4
5,[N-]=[N+]=NCc1ccccc1C[C@]1(C(=O)O)N=C(c2ccc(OCCCO)cc2)O[C@H]1c1ccccc1N=[N+]=[N-],-2.08
6,O=C1O[C@H](c2ccccc2)[C@H](c2ccccc2)N2[C@H]1[C@@H](C(=O)NC[C@H](O)c1ccccc1)[C@]1(C(=O)Nc3ccccc31)[C@H]2c1ccc(OCCO)cc1,-1.13
7,COC(=O)[C@@]1(Cc2ccc(F)cc2)[C@H]2c3cc(C(=O)N4CCCC4)n(Cc4ccc(C)o4)c3C[C@H]2CN1C(=O)c1ccccc1,0.82
8,COc1ccc([Si](C)(C)[C@H]2[C@H](CCn3cc([C@H](O)c4ccccc4)nn3)O[C@@]3(C(=O)N(Cc4cccc(N5CCOC5=O)c4)c4ccccc43)[C@@H]2C)cc1,-0.394
9,COc1ccc(CCNC(=O)[C@@]2(C)c3ccccc3C(=O)N(Cc3cc(F)cc(C(F)(F)F)c3)[C@H]2c2ccc(CO)cc2)cc1,1.3
10,O=C1O[C@@H](c2ccccc2)[C@@H](c2ccccc2)N2[C@@H](c3ccc(OCCO)cc3)[C@]3(C(=O)Nc4ccccc43)[C@@H](C(=O)NC[C@H](O)c3ccccc3)[C@H]12,-0.388
11,C=C(/C(=C/C[C@@H](OC(C)=O)c1ccc(OCCO)cc1)c1cnc2ccccc2c1)C(C)C,-0.25
12,O=C1OCC=C[C@H]2OC34C=CCN(CCN5CCOCC5)C(=O)[C@H]3N(CCCO)C(=O)[C@@H]4[C@@H]12 (stereo not given in full),-0.0222
13,C=CC[C@]1(C(=O)NCCCOC)N=C(c2ccc(OCCCO)cc2)O[C@H]1c1ccccc1N=[N+]=[N-],-0.742
14,COCC(=C=CC[C@H](O)c1ccccc1OCCO)C[C@H](O)c1cc(Cl)cc(Cl)c1O,0.421
15,COC(=O)c1c(CC[C@@H](CO)NC(=O)N2CCC[C@H]2Cn2cc(-c3ccccn3)nn2)oc(C(C)=O)c1C(=O)OC,-0.95
16,C=CCN(Cc1ccccc1)C(=O)C(c1cccs1)N(CCOCCO)C(=O)/C=C\C(=O)O (stereo not given),-1.93
17,CCN(CC)c1ccc(N2CC=CC34O[C@@H]5/C=C\CCCOC(=O)C5[C@H]3C(=O)N(CCO)[C@@H]4C2=O)cc1 (stereo not given in full),0.0243
18,C=CC[C@@]1(C(N)=O)N=C(c2ccc(OCCCO)cc2)O[C@@H]1c1ccccc1CN=[N+]=[N-],-0.58

row,Compound,z-score
1,O=C1c2ccccc2[C@](Cc2ccccc2I)(C(=O)NC2CC2)[C@H](c2ccc(CO)cc2)N1C1CCCCC1,0.214
2,O=C(NCc1ccccc1)[C@@]1(CCS(=O)(=O)c2ccccc2)N=C(c2ccc(OCCCO)cc2)O[C@H]1c1ccccc1,-0.847
3,CCCCCN1CC=CC23O[C@@H]4/C=C\CCCOC(=O)C4[C@H]2C(=O)N(CCCO)[C@@H]3C1=O (stereo not given in full),-1.17
4,C=CCNC(=O)[C@@H]1[C@H]2C(=O)O[C@H](c3ccccc3)[C@H](c3ccccc3)N2[C@H](c2ccccc2OCCO)[C@@]12C(=O)N(C(=O)OCCOC)c1ccc(C#CCNC(N)=O)cc12,-0.441
5,COCCOC(=O)N1C(=O)[C@@]2(c3cc(C#CCCO)ccc31)[C@H](C(=O)N1CCN(c3ncccn3)CC1)[C@H]1C(=O)O[C@H](c3ccccc3)[C@H](c3ccccc3)N1[C@@H]2c1ccccc1OCCO,-0.173
6,COc1ccc(CCN2C(=O)[C@@]3(c4ccc([N+](=O)[O-])cc4)CC(=O)N(C4CCCCC4)[C@@H]3c3ccc(CO)cc32)cc1,0.0718
7,CCOC(=O)C[C@H]1[C@H](OC(=O)c2ccc(C(=O)c3ccccc3)cc2)[C@@H](NC(=O)c2ccc(-c3ccccc3)cc2)c2cc(OCCCO)ccc2N1C(=O)c1ccccc1,0.0763
8,COC(=O)C(CC#Cc1ccc2c(c1)[C@]1(C(=O)N2)[C@H](c2ccc(O)cc2)N2[C@H](c3ccccc3)[C@H](c3ccccc3)OC(=O)[C@H]2[C@@H]1C(=O)Nc1nc2ccccc2s1)C(=O)OC,-1.45
9,O=C1[C@H]2C=C(Br)[C@H](C[C@@H]2OCCCCO)[C@@]12CO2,0.56
10,Cc1ccc(C(C)CC(O)C2C=CC3C(=O)N(c4ccccc4)C(=O)C3N2Nc2ccc([N+](=O)[O-])cc2)o1 (stereo not given),-0.99
11,COCCOC(=O)N1C(=O)[C@@]2(c3cc(C#CCCO)ccc31)[C@H](C(=O)Nc1nc3ccccc3s1)[C@H]1C(=O)O[C@H](c3ccccc3)[C@H](c3ccccc3)N1[C@@H]2c1ccc(OCCO)cc1,-1.05
12,CCCCC(O)C1C=CC2C(=O)N(c3ccccc3)C(=O)C2N1Nc1ccccc1F (stereo not given),-0.571
13,[N-]=[N+]=Nc1ccccc1C[C@]1(C(=O)NCC(O)CO)N=C(c2ccc(OCCCO)cc2)O[C@H]1c1ccccc1N=[N+]=[N-] (stereo not given in full),-0.0958
14,C=C(CCCC)/C(=C/C[C@@H](OC(C)=O)c1ccccc1OCCO)c1cnc2ccccc2c1,-0.131
15,OC([C@@H]1CC(c2ccccc2)=NO1)[C@H]1CC(c2ccccc2)=NO1 (stereo not given in full),-0.00202
16,[N-]=[N+]=NCc1ccccc1[C@H]1OC(c2ccc(OCCCO)cc2)=N[C@@]1(Cc1ccccc1)C(=O)NCc1ccccc1,-0.862
17,O=C(NCc1ccccc1)[C@@H]1c2ccccc2C(=O)N(CC23CC4CC(CC(C4)C2)C3)[C@H]1c1ccc(CO)cc1,0.196
